In PubChem BioAssay (NCI) one finds growth data, which are given here for 6 compounds.

What all share (test): NCI-60 one-dose screen, 48 h (100 = growth as untreated, 0 = no growth, -100 = all killed)
Holding throughout (details): 10 µM unless noted

The test system of assay [1] is NCI-H23 lung.
Assay [2] has as its system NCI-H226 lung.
For assay [3], the system named is NCI-H322M lung.
Assay [4] has as its system HOP-62 NSCLC.
Assay [5] deals with NCI-H460 lung.
Assay [6] concerns HOP-92 NSCLC.
Assay [7] relates to NCI-H522 lung.
The test system of assay [8] is A549/ATCC NSCLC.
Assay [9] has as its system 786-0 renal.
Assay [10] concerns COLO 205 colon.
Assay [11] concerns DU-145 prostate.
The test system of assay [12] is K-562 leukemia.
Assay [13] concerns MALME-3M melanoma.
Assay [14] deals with MDA-MB-231 breast.
Assay [15] relates to RXF 393 renal.
Assay [16] has as its system SF-268 CNS.
For assay [17], the system named is SF-295 CNS.
Assay [18] has as its system SF-539 CNS.
The test system of assay [19] is UACC-257 melanoma.
Assay [20] has as its system M14 melanoma.

Each structure is given as a SMILES string. The panel holds about 83,000 compounds, 20% with a hit somewhere; the sample as a whole holds those more often.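 Compound tested at a single concentration for 48 hours in 96-well plates; a percent growth value below 10 was scored as active.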 Active and inactive are the calls of the source.

As to `O=C(/C=C\c1ccc(O)c(O)c1)c1ccccc1O`, the growth is 86.5% (inactive) in [1]; 71.4% (inactive) in assay [2]; 79.7% (inactive) in assay [3]; 98.7% (inactive) in assay [4]; 61.5% (inactive) in assay [5]; 55.6% (inactive) in assay [6]. The growth in assay [7] was -61.3% (active); in [8], 55.7% (inactive); in assay [9], 100% (inactive); in assay [10], 80.6% (inactive); in assay [11], 94.4% (inactive); in assay [12], 73.4% (inactive). The growth in [13] was 97.4% (inactive); in assay [14], 69.3% (inactive); in [15] it was 42.8% (inactive); in assay [16] it was 69.5% (inactive); in assay [17] it was 99.7% (inactive); in assay [18], 59.3% (inactive). The growth in assay [19] is 86.1% (inactive); in assay [20], 93.5% (inactive).

`Oc1ccc(C2OCCO2)c2cccnc12`: the growth was 33% (inactive) in assay [1]; 23.4% (inactive) in assay [2]; 92.5% (inactive) in [3]; 51.6% (inactive) in assay [4]; 68.1% (inactive) in assay [5]; 68.8% (inactive) in [6]. Besides, the growth is 92.9% (inactive) in [7]; 56.3% (inactive) in [8]; 97.9% (inactive) in assay [9]; 63.7% (inactive) in assay [10]; 56.7% (inactive) in [11]; 17.3% (inactive) in assay [12]. Moreover, the growth in assay [13] is 49% (inactive); in assay [14] it was 46.6% (inactive); in [15] it was 77% (inactive); in [16], 31.1% (inactive); in assay [17] it was 86.9% (inactive); in [18] it was 36% (inactive). Further, the results for the growth in assay [19] and in assay [20] were 79.2% (inactive) and 25.8% (inactive), respectively.

Regarding `CCOC(=O)C1=CCC(n2cc(F)c(=O)[nH]c2=O)O1` (stereo not given), the growth in assay [1] is 101% (inactive); in assay [2] it was 103% (inactive); in assay [3], 127% (inactive); in assay [4] it was 122% (inactive); in assay [5], 97.8% (inactive); in [6], 107% (inactive). The growth in assay [7] was 112% (inactive); in assay [8] it was 102% (inactive); in [9], 107% (inactive); in assay [10], 109% (inactive); in [11], 97.6% (inactive); in assay [12], 108% (inactive). Moreover, the growth in assay [13] was 112% (inactive); in assay [14], 115% (inactive); in assay [15], 171% (inactive); in [16], 101% (inactive); in [17], 114% (inactive); in [18], 100% (inactive). For the same compound, the results for the growth in assay [19] and in assay [20] were 99.7% (inactive) and 97.8% (inactive), respectively.

Take `COc1cccc(-c2nn(-c3ccccc3)cc2-c2ccnc(-c3cccnc3)c2)c1`: the growth was 86.5% (inactive) in assay [1]; 95% (inactive) in [2]; 109% (inactive) in assay [3]; 97.4% (inactive) in [4]; 92% (inactive) in assay [5]; 95% (inactive) in [6]. In addition, the growth in assay [7] is 86.9% (inactive); in [8] it was 96.4% (inactive); in assay [9], 98.1% (inactive); in assay [10], 94.3% (inactive); in [11], 104% (inactive); in assay [12], 81.2% (inactive). The growth in assay [13] was 83% (inactive); in [14], 86.8% (inactive); in assay [15], 107% (inactive); in assay [16], 94.9% (inactive); in assay [17] it was 89.2% (inactive); in assay [18], 90.1% (inactive). Moreover, the growth in assay [19] was 117% (inactive); in [20], 92.8% (inactive).

Take `O=C1/C(=C/c2cccc([N+](=O)[O-])c2)COc2ccc(O)c(O)c21`: the growth in assay [1] is -27.4% (active); in assay [2], 81.5% (inactive); in assay [3], 28.7% (inactive); in assay [4], -31.3% (active); in [5] it was 4.3% (active); in assay [6] it was -43.1% (active). For the same compound, the growth in assay [7] is -71.3% (active); in assay [8], 9.74% (active); in [9], -87.9% (active); in [10], -18.2% (active); in [11], 2.4% (active); in [12], 6.45% (active). For the same compound, the growth is -53.3% (active) in assay [13]; -76.9% (active) in assay [14]; -81.3% (active) in [15]; -4.32% (active) in [16]; 58.6% (inactive) in assay [17]; -89.1% (active) in assay [18]. Also, the growth in assay [19] is 3.37% (active); in assay [20], -63.9% (active).

In the case of `Nc1n[nH]c2cccc(C#Cc3cccc(C(=O)Nc4ccc(Cl)c(C(F)(F)F)c4)c3)c12`, the growth in [1] is 59.1% (inactive); in assay [2] it was 36% (inactive); in [3], 77% (inactive); in [4] it was 67.5% (inactive); in assay [5] it was 64.3% (inactive); in [6] it was 20.1% (inactive). The growth in [7] was 30.9% (inactive); in assay [8], 71.3% (inactive); in [9], 76.6% (inactive); in assay [10], 29.3% (inactive); in assay [11], 83.6% (inactive); in assay [12] it was 6.22% (active). In addition, the growth in assay [13] is 14.9% (inactive); in assay [14] it was 40.4% (inactive); in assay [15] it was 66.9% (inactive); in [16], 61.7% (inactive); in [17], 66.6% (inactive); in assay [18] it was 33.5% (inactive). The growth in [19] is 48.2% (inactive); in assay [20], 23% (inactive).
